# Compounds without any hit were thinned out: in the full panel of roughly 83,000, 20% have a hit.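 Note: values are percent growth. 100 is the growth of untreated cells, values between 100 and 0 indicate rising inhibition; between -100 and 0 indicates cell death.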 A number with no mark means an inactive call. Calls of active or inactive are those of the source. How the source made its calls: active means growth percent below 10; inactive means the rest.
# Columns and labels:
# Experiment in all cases: NCI-60 one-dose screen, 48 h (100 = growth as untreated, 0 = no growth, -100 = all killed)
# Conditions in all cases: 10 µM unless noted
# NCI-H23 lung = system: NCI-H23 lung
# NCI-H226 lung = system: NCI-H226 lung
# NCI-H322M lung = system: NCI-H322M lung
# HOP-62 NSCLC = system: HOP-62 NSCLC
# NCI-H460 lung = system: NCI-H460 lung
# HOP-92 NSCLC = system: HOP-92 NSCLC
# NCI-H522 lung = system: NCI-H522 lung
# A549/ATCC NSCLC = system: A549/ATCC NSCLC
# 786-0 renal = system: 786-0 renal
# COLO 205 colon = system: COLO 205 colon
Structure (SMILES),growth (NCI-H23 lung),growth (NCI-H226 lung),growth (NCI-H322M lung),growth (HOP-62 NSCLC),growth (NCI-H460 lung),growth (HOP-92 NSCLC),growth (NCI-H522 lung),growth (A549/ATCC NSCLC),growth (786-0 renal),growth (COLO 205 colon)
CCN(CC)CCCCCCCNc1cc(OC)cc2c(C)ccnc12,87.6%,86.6%,94.8%,93.3%,85.2%,57.5%,71.4%,94.7%,80.8%,72.9%
Oc1ccc(CCCCCCc2ccc(O)cc2)cc1,59.5%,101%,92%,80.6%,46.4%,64%,56.6%,47.6%,14.2%,103%
COc1cccc(CC(C)=C(c2ccc(OCCCN(C)C)cc2)c2ccc(OCCCN(C)C)cc2)c1,-66.9% (active),-18.9% (active),-95% (active),-81% (active),-90.2% (active),-53% (active),-77.3% (active),-81.5% (active),-85.6% (active),-74.1% (active)
CC(CN1CCN(CCOCCO)CC1)CN1c2ccccc2Sc2ccc(Cl)cc21 (stereo not given),72.7%,83.5%,88.2%,107%,50.2%,-3.33% (active),33.3%,75.1%,65.5%,-79.9% (active)
Cc1cc(C)c2c(n1)sc1c(Nc3ccc(OCc4ccccc4)cc3)ncnc12,101%,96.2%,92.8%,101%,98.8%,88.2%,90.1%,101%,97.8%,111%
Cc1c(O)c(=O)n(-c2ccccc2)n1C,101%,100%,108%,100%,118%,96.3%,110%,105%,101%,111%
Cc1cc(C#Cc2ccccc2)ccc1-n1c(/C=C/c2ccc(F)cc2)nc2ccccc2c1=O,71.5%,84.7%,87.5%,122%,63.6%,39.2%,64.1%,68.5%,80.4%,53.3%
Cc1c(-c2ccc(-c3ccccc3F)cc2)nc2ccc(F)cc2c1C(=O)O,54.6%,65.4%,44.5%,49.3%,10.6%,42.5%,34.3%,34.7%,23%,49.2%
Fc1cnccc1-c1nc2ccc3[nH]ncc3c2c2c1CCCC2,31.9%,30%,29.5%,21%,25.8%,40.7%,18.8%,14.6%,28.1%,17.6%
CC(=O)N1N=C(c2ccc(C)cc2)CC1c1cn(-c2ccccc2)nc1-c1cccc(Nc2ccnc3cc(Cl)ccc23)c1 (stereo not given),79.1%,111%,56.9%,-19.7% (active),15.8%,78.7%,36%,68.4%,52.3%,93.8%
CN1CCN(Cc2ccc(NC(=O)c3ccc(C#N)c(C#Cc4cnc(N)c5ncccc45)c3)cc2C(F)(F)F)CC1,96.8%,59.4%,96.7%,87.2%,21.7%,81.9%,98.4%,90.6%,-80.3% (active),77.7%
O=C(/C=C/c1cc([N+](=O)[O-])ccc1Cl)c1ccccc1,87.6%,86.5%,88.1%,103%,97.6%,73.7%,82.9%,91.5%,78.4%,109%
COc1ccc(C2CC(c3cccc(Nc4ccnc5cc(Cl)ccc45)c3)=NN2c2ccc(Cl)cc2)cc1 (stereo not given),84.4%,83.6%,72.4%,88.7%,47.6%,68.5%,90.4%,70.6%,74.4%,73.9%
CNC(=O)c1cc(Oc2ccc(NC(=O)c3[nH]c(SC)nc3-c3ccc(F)cc3)cc2)ccn1,75.4%,81.7%,85.4%,95%,72.6%,70.6%,68%,72.2%,78.1%,7.33% (active)
Nc1ccc(C(OC(=O)c2cc3ccccc3c(Cc3c(O)c(C(=O)OC(c4ccc(N)cc4)(c4ccc(N)cc4)c4ccc(N)cc4)cc4ccccc34)c2O)(c2ccc(N)cc2)c2ccc(N)cc2)cc1,9.92% (active),30.8%,3.77% (active),6.24% (active),1.82% (active),-6.69% (active),9.97% (active),10.7%,23.5%,-83.7% (active)
CCCCCCCCCCCCCCC(C(=O)OCC)C(=O)OCC,105%,93.3%,104%,105%,109%,105%,92.6%,109%,115%,115%
NC(=Nc1ccccc1)SCCCSC(N)=Nc1ccccc1,92.6%,93.6%,81.8%,96.5%,100%,41.6%,69.2%,89.5%,102%,78.7%
COc1cc2c(cc1OCCCOc1cc3c(cc1OC)C(=O)N1CCC[C@H]1C=N3)C=CC(C)(C)O2,107%,82.7%,133%,101%,108%,66.3%,83.7%,99.3%,102%,103%
COc1ccc(C(=O)/C=C/c2cn(-c3ccccc3)nc2-c2cccc(Nc3ccnc4cc(Cl)ccc34)c2)cc1,101%,95.4%,101%,103%,96.6%,64.9%,96.7%,95.3%,99.5%,102%
CCN(CC)c1ccc(C(=N)c2ccc(N(C)C)cc2)cc1,-23.3% (active),16.4%,60.6%,7.49% (active),0.221% (active),-21% (active),-13.5% (active),28.6%,7.03% (active),-54.5% (active)
Cc1ccc2oc(=O)cc(-c3nc4ccc([N+](=O)[O-])cc4[nH]3)c2c1,43.9%,66.6%,80.5%,72%,47.1%,52.7%,36%,35.2%,40.6%,67.8%
CCCCCc1c(C)[nH]c(/C=C2\N=C(c3ccc[nH]3)C=C2CC)c1C,-81% (active),-92.3% (active),-90.2% (active),-72.2% (active),-73.3% (active),-91.8% (active),-88.8% (active),-86.4% (active),-93.6% (active),-87.7% (active)
CN(C)c1ccc(Nc2c3ccccc3nc3ccccc23)cc1,16%,-38.3% (active),15.5%,32.6%,-26.6% (active),-7.43% (active),20.4%,14.2%,9.08% (active),-51.7% (active)
COc1cc(C2Nc3ccccc3S2)cc(CN2CCOCC2)c1O (stereo not given),78.8%,92.3%,116%,86.1%,52.7%,103%,-2.67% (active),73.6%,104%,89.6%
Clc1ncnc2scc(C3COc4ccccc4O3)c12 (stereo not given),95.9%,75.3%,98.6%,105%,106%,78.9%,53.6%,95.5%,104%,100%
